Several values for one entry are separate records, joined by “and”; a condition that tells them apart may be missing. Equal values may be shown once. Records with an inconclusive call do not appear. A structure can be active in one record and inactive in another. Activity calls are given as the source filed them. How the source made its calls, unless noted: active means hit-call score of the fitted dose curve at least 0.9, where 1 is the maximum; inactive means score below 0.9.
Experiments:
[1] = target: Bile acid receptor (Homo sapiens) (UniProt Q96RI1); experiment: ATG_FXR_TRANS: Attagene TRANS-FACTORIAL HepG2 Assay for Farnesoid X Receptor (FXR) (AID 2282979; active means hit-call score of the fitted dose curve at least 0.9, where 1 is the maximum;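 further: hits raise reporter mRNA above DMSO so AC50 marks FXR activation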); settings: HepG2 Attagene TRANS FXR-GAL4 reporter transcription
Summary of the method: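 Chimeric FXR-GAL4 activity in transiently transfected human HepG2 liver cells is scored as induction of reporter mRNA after 24 h of dosing. Detection uses RT-PCR with fluorescent labelling and capillary electrophoresis, with DMSO serving as baseline.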

[2] = target: Hepatocyte nuclear factor 4-alpha (Homo sapiens) (UniProt P41235); experiment: ATG_HNF4a_TRANS: Attagene TRANS-FACTORIAL HepG2 Assay for human Hepatocyte Nuclear Factor 4 alpha (HNF4a) (AID 2282982; active means hit-call score of the fitted dose curve at least 0.9, where 1 is the maximum); settings: HepG2 HNF4a transactivation reporter, mRNA readout
Summary of the method: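 HepG2 cells transiently transfected with HNF4a-Gal4 chimera and GAL4-UAS reporter units, dosed for 24 h. Reporter mRNA measured by RT-PCR, fluorescent primer extension and capillary electrophoresis; gain-of-signal fitted relative to DMSO.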

[3] = ATG_M_06_TRANS: Attagene TRANS-FACTORIAL HepG2 Assay for M06 Transcription Factor (Internal Marker) (AID 2282983; active means hit-call score of the fitted dose curve at least 0.9, where 1 is the maximum;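 further: reporter transcript level by RT-PCR then capillary electrophoresis fluorescence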); settings: HepG2 Attagene TRANS M06 internal marker reporter
Summary of the method: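 Measured by capillary electrophoresis of fluorescently labelled RT-PCR products, this endpoint reflects reporter mRNA in HepG2 cells harbouring exogenous NR-GAL4 reporter constructs after 24 h exposure, with DMSO as baseline.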

[4] = target: Transcriptional activator Myb (Homo sapiens) (UniProt P10242); experiment: ATG_Myb_CIS: Attagene CIS-FACTORIAL HepG2 Assay for human Myeloblastosis (Myb) Proto-Oncogene Transcription Factor (AID 2282986); settings: HepG2 Attagene CIS-FACTORIAL Myb reporter transcription; actives raise or lower the signal
Summary of the method: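 Using HepG2 liver cells bearing transiently transfected cis-promoter reporter constructs, the assay measures induction or loss of reporter mRNA after 24 hours of dosing. Detection used fluorescently labeled RT-PCR products separated by capillary electrophoresis.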

[5] = target: Nuclear respiratory factor 1 (Homo sapiens) (UniProt Q16656); experiment: ATG_NRF1_CIS: Attagene CIS-FACTORIAL HepG2 Assay for human Nuclear Respiratory Factor 1 (NRF1) Orphan Gene (AID 2282987); settings: HepG2 NRF1 cis-element reporter, Attagene multiplex; actives raise or lower the signal
Summary of the method: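 Reporter mRNA induction or loss in HepG2 cells after 24 h dosing; cis-regulated reporter constructs report endogenous transcription-factor activity. Quantified by RT-PCR/capillary electrophoresis fluorescence, DMSO-referenced.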

[6] = ATG_NFI_CIS: Attagene CIS-FACTORIAL HepG2 Assay for human Nuclear Factor I (NFI) (AID 2282989); settings: HepG2 cis-regulatory reporter, NFI response element transcription; actives raise or lower the signal
Summary of the method: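 Reporter transcription driven by endogenous transcription factors in HepG2 cells; 24 h treatment. Quantitation by labelled RT-PCR fragments on capillary electrophoresis, gain- or loss-of-signal relative to DMSO.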

[7] = target: Myc proto-oncogene protein (Homo sapiens) (UniProt P01106); experiment: ATG_Myc_CIS: Attagene CIS-FACTORIAL HepG2 Assay for human Myelocytomatosis (Myc) Proto-Oncogene Transcription Factor (AID 2282990); settings: HepG2, Attagene cis-reporter transcription factor activity; actives raise or lower the signal
Summary of the method: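 Fluorescence intensity of reporter-specific cDNA fragments, separated by capillary electrophoresis, gives the signal. Transfected HepG2 cells carrying cis-promoter reporter constructs are incubated with compound for 24 h; DMSO serves as baseline.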

[8] = ATG_NF_kB_CIS: Attagene CIS-FACTORIAL HepG2 Assay for human Nuclear Factor Kappa B (NF-kB) (AID 2282991); settings: HepG2 Attagene cis-factorial NF-kB reporter mRNA; actives raise or lower the signal
Summary of the method: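 DMSO served as negative control and baseline for bidirectional curve fitting. Transiently transfected HepG2 cells were dosed for 24 h, then reporter transcripts were measured by RT-PCR with capillary electrophoresis detection.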

[9] = ATG_NRF2_ARE_CIS: Attagene CIS-FACTORIAL HepG2 Assay for human Nuclear Factor Erythroid 2 Related Factor 2 (NFR2) response to Antioxidant Response Elements (ARE) (AID 2282992); settings: HepG2 Attagene ARE/NRF2 reporter, transcription factor activity; actives raise or lower the signal;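 on AC50: reporter mRNA level measured by RT-PCR and capillary electrophoresis fluorescence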
Summary of the method: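 HepG2 cells transiently transfected with multiplexed cis-regulated reporter transcription units measure endogenous transcription factor activity. Reporter mRNA at 24 h is quantified by RT-PCR, fluorescent labelling and capillary electrophoresis, with bidirectional fitting relative to DMSO.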

[10] = ATG_Oct_MLP_CIS: Attagene CIS-FACTORIAL HepG2 Assay for human Octamer-Binding Transcription Factor (Oct) (AID 2282993); settings: HepG2 Attagene cis-factorial Oct reporter, mRNA; actives raise or lower the signal
Summary of the method: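 Transfected HepG2 cells, 24 h treatment. Reporter mRNA quantified by RT-PCR–capillary electrophoresis; bidirectional fitting against DMSO.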

[11] = target: Cellular tumor antigen p53 (Homo sapiens) (UniProt P04637); experiment: ATG_p53_CIS: Attagene CIS-FACTORIAL HepG2 Assay for human p53 Transcription Factor (AID 2282994); settings: HepG2 p53 cis-element reporter, Attagene mRNA; actives raise or lower the signal
Summary of the method: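 HepG2 cells transiently transfected with multiplexed cis-regulated reporter transcription units read endogenous TF activity. After 24 h compound exposure, reporter mRNA was quantified by RT-PCR, fluorescent labelling, HpaI digestion and capillary electrophoresis; bidirectional fits versus DMSO baseline.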

[12] = BSK_3C_TissueFactor: BioMAP Diversity Plus: 3C Assay for Tissue Factor Biomarker Activity (AID 2282997); settings: BioMAP 3C HUVEC, tissue factor biomarker readout; actives raise or lower the signal
Summary of the method: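 Values derive from bidirectional curve fitting against DMSO of Tissue Factor ELISA signals, taken 24 h after dosing primary human umbilical vein endothelial cells.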

[13] = BSK_3C_uPAR: BioMAP Diversity Plus: 3C Assay for Urokinase-type plasminogen activator receptor (uPAR) Biomarker Activity (AID 2282998); settings: BioMAP 3C HUVEC, uPAR biomarker ELISA; actives raise or lower the signal
Summary of the method: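 Readout: ELISA for surface uPAR. System: human umbilical vein endothelial primary cells, 24 h after chemical exposure. Analysis: bidirectional fit, DMSO baseline.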

[14] = BSK_3C_VCAM1: BioMAP Diversity Plus: 3C Assay for Vascular cell adhesion molecule 1 (VCAM1) Biomarker Activity (AID 2282999); settings: BioMAP 3C HUVEC, VCAM1 ELISA, cytokine-stimulated; actives raise or lower the signal
Summary of the method: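 Human umbilical vein endothelial cells (3C system), biomarker read by ELISA 24 h after dosing; bidirectional fit against DMSO baseline. Cytotoxicity tracked by SRB total-protein staining in parallel cultures at biomarker time.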

[15] = BSK_4H_Eotaxin3: BioMAP Diversity Plus: 4H Assay for Eotaxin 3 Biomarker Activity (AID 2283000); settings: primary human endothelial cells (HUVEC); actives raise or lower the signal
Summary of the method: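 Endothelial primary cells (human umbilical vein) exposed to compound for 24 h. ELISA detection of Eotaxin-3.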

[16] = target: Oxysterols receptor LXR-alpha (Homo sapiens) (UniProt Q13133); experiment: ATG_LXRa_TRANS: Attagene TRANS-FACTORIAL HepG2 Assay for human Liver X Receptor alpha (LXRa) (AID 2282980; active means hit-call score of the fitted dose curve at least 0.9, where 1 is the maximum); settings: HepG2 Attagene TRANS reporter, LXRa transactivation
Summary of the method: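 Transient HepG2 transfectants, 24 h dosing, RT-PCR/CE mRNA reporter quantitation; gain-of-signal vs DMSO.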

[17] = target: Oxysterols receptor LXR-beta (Homo sapiens) (UniProt P55055); experiment: ATG_LXRb_TRANS: Attagene TRANS-FACTORIAL HepG2 Assay for human Liver X Receptor beta (LXRb) (AID 2282981; active means hit-call score of the fitted dose curve at least 0.9, where 1 is the maximum); settings: HepG2 Attagene TRANS GAL4-LXRb reporter, mRNA
Summary of the method: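 HepG2 cells transiently transfected with GAL4-UAS reporter units for chimeric NR-Gal4 proteins, dosed for 24 h. Reporter transcripts measured by RT-PCR and capillary electrophoresis; gain-of-signal fitting relative to DMSO.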

[18] = ATG_M_32_TRANS: Attagene TRANS-FACTORIAL HepG2 Assay for M32 Transcription Factor (Internal Marker) (AID 2282984; active means hit-call score of the fitted dose curve at least 0.9, where 1 is the maximum); settings: HepG2 Attagene TRANS M32 internal marker reporter
Summary of the method: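 HepG2 cells transiently transfected with GAL4-UAS reporter units, dosed for 24 hours. Reporter mRNA quantified by RT-PCR, 6-FAM labelling, HpaI digestion and capillary electrophoresis; internal-marker signal fitted upward relative to DMSO.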

[19] = target: Nuclear receptor subfamily 4 group A member 2 (Homo sapiens) (UniProt P43354); experiment: ATG_NURR1_TRANS: Attagene TRANS-FACTORIAL HepG2 Assay for human Nuclear Receptor Related Protein 1 (NURR1) (AID 2282985; active means hit-call score of the fitted dose curve at least 0.9, where 1 is the maximum); settings: HepG2 Attagene TRANS reporter, mRNA readout
Summary of the method: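 HepG2 cells transiently transfected with NURR1-Gal4 chimera and GAL4-UAS reporter units; after 24 hr compound exposure, reporter mRNA quantified by RT-PCR and capillary electrophoresis; gain of signal fitted against DMSO.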

[20] = target: Glucocorticoid receptor (Homo sapiens) (UniProt P04150); experiment: ATG_GR_TRANS: Attagene TRANS-FACTORIAL HepG2 Assay for human Glucocorticoid Receptor (GR) (AID 2282978; active means hit-call score of the fitted dose curve at least 0.9, where 1 is the maximum;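 further: activators score as hits since higher reporter transcript over DMSO is fitted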); settings: HepG2 Attagene TRANS GR reporter, mRNA transcription
Summary of the method: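 Transiently transfected HepG2 cells express chimeric NR-GAL4 proteins acting on GAL4-UAS reporter units. Compounds are applied for 24 h. mRNA induction over DMSO is measured by capillary electrophoresis.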

Measured: AC50

Sequence of Oxysterols receptor LXR-alpha (Homo sapiens) (Q13133 whole entry, looked up): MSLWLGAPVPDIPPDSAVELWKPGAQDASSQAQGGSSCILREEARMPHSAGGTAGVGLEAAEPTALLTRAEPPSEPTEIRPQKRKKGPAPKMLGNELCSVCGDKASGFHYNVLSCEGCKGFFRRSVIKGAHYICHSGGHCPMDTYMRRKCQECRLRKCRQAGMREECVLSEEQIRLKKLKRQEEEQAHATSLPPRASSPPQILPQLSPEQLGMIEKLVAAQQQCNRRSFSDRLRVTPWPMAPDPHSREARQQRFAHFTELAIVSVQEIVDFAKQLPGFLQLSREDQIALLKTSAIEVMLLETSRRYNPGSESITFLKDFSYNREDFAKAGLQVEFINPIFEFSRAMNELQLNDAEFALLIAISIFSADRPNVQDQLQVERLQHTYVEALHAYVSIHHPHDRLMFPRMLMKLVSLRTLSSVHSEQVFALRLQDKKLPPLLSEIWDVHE
Sequence of Glucocorticoid receptor (Homo sapiens) (P04150 whole entry, looked up, the tested form may be a part): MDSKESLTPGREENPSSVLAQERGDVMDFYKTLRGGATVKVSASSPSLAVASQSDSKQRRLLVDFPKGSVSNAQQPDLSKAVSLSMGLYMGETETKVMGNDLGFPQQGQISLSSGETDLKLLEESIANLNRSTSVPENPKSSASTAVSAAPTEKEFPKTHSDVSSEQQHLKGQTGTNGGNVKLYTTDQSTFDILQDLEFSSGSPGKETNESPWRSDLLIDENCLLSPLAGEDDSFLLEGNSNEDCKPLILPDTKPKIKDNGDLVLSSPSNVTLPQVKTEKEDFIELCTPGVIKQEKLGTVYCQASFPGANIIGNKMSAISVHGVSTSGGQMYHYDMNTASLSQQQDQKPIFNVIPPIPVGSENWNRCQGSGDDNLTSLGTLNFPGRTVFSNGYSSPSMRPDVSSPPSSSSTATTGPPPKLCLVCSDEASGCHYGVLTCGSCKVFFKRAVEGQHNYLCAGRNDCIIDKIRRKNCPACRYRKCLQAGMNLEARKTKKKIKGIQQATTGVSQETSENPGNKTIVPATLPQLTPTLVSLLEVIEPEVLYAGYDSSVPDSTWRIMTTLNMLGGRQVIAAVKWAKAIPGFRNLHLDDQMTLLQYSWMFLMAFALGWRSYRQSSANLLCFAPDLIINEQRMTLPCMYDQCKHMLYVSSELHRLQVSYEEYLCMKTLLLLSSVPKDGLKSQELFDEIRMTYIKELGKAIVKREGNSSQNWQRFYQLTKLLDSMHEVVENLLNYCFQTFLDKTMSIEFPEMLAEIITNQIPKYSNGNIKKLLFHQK
Sequence of Oxysterols receptor LXR-beta (Homo sapiens) (P55055 whole entry, looked up, the tested form may be a part): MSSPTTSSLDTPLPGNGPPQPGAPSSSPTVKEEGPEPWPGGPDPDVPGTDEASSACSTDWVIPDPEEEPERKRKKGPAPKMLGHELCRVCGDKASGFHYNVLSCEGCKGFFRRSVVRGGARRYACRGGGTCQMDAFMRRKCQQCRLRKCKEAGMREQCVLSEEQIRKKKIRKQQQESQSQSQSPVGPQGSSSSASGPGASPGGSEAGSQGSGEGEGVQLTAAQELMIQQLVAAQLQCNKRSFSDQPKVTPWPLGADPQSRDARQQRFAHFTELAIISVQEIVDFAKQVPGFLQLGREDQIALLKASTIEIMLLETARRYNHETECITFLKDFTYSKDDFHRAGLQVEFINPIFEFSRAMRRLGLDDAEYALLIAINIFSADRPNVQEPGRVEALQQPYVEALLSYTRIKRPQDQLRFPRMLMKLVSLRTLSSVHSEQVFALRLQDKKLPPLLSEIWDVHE
Sequence of Myc proto-oncogene protein (Homo sapiens) (P01106 whole entry, looked up, the tested form may be a part): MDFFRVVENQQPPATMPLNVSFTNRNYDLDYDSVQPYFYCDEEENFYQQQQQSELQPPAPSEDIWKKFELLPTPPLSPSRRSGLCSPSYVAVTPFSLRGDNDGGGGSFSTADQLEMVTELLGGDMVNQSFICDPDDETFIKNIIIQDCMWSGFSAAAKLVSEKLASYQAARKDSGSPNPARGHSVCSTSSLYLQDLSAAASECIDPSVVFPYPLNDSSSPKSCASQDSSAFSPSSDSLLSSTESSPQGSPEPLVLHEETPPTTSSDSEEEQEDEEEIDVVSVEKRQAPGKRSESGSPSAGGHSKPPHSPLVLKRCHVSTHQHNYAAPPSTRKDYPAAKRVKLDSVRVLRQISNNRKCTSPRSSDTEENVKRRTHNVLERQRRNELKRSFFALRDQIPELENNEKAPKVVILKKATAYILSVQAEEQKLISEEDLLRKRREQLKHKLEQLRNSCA
Sequence of Nuclear respiratory factor 1 (Homo sapiens) (Q16656 whole entry, looked up): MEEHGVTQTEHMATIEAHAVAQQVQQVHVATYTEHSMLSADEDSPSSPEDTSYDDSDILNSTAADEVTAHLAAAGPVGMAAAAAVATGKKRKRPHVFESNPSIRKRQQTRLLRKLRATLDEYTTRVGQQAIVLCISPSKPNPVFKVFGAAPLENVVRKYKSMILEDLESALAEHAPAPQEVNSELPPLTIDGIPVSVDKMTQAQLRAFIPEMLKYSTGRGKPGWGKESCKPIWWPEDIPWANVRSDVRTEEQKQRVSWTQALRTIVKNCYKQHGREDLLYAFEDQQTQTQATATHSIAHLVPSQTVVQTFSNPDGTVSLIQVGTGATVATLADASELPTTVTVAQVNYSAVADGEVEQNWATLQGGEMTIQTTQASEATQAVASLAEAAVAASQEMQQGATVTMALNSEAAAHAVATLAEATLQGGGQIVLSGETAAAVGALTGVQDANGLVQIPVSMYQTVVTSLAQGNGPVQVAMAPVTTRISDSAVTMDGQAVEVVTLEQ
Sequence of Transcriptional activator Myb (Homo sapiens) (P10242 whole entry, looked up): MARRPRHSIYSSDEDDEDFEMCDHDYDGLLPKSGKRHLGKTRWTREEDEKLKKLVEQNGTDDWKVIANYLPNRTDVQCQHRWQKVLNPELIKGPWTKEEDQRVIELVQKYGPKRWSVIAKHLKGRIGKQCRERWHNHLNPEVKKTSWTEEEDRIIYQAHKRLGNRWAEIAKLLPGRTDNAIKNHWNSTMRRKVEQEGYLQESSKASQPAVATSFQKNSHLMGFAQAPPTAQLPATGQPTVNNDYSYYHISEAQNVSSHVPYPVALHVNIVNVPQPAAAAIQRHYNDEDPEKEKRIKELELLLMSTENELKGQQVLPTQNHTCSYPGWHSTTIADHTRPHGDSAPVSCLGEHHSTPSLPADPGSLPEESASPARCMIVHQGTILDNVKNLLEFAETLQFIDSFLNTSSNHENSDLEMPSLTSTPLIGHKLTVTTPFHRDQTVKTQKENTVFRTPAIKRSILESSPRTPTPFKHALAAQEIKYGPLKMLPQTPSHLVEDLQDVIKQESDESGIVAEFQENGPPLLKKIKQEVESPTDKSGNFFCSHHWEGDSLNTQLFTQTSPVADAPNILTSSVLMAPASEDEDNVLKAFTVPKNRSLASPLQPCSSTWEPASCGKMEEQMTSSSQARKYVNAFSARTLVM
Sequence of Cellular tumor antigen p53 (Homo sapiens) (P04637 whole entry, looked up): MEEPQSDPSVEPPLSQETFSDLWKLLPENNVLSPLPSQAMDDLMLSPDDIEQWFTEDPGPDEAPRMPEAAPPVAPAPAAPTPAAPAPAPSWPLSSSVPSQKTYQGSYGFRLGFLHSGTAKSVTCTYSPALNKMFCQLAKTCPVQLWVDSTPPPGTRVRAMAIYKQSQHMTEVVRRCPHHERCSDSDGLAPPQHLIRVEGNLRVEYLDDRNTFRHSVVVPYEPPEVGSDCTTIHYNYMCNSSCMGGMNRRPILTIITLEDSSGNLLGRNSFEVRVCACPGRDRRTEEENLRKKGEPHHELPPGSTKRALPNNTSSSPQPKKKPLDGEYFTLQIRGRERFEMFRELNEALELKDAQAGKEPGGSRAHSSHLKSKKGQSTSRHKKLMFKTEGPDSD
Sequence of Hepatocyte nuclear factor 4-alpha (Homo sapiens) (P41235 whole entry, looked up, the tested form may be a part): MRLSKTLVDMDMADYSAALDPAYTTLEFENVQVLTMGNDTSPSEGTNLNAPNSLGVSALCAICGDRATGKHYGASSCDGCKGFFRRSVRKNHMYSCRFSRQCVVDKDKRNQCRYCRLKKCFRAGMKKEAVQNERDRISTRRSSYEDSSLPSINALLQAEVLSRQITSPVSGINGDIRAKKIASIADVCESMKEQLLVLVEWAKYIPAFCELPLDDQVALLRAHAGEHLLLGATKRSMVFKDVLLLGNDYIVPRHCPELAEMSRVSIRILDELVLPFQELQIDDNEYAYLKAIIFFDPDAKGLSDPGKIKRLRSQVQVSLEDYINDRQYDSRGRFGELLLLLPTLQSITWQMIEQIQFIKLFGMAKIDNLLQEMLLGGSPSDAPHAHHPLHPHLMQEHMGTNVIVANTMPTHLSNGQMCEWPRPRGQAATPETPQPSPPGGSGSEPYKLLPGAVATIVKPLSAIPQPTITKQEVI
Sequence of Bile acid receptor (Homo sapiens) (Q96RI1 whole entry, looked up, the tested form may be a part): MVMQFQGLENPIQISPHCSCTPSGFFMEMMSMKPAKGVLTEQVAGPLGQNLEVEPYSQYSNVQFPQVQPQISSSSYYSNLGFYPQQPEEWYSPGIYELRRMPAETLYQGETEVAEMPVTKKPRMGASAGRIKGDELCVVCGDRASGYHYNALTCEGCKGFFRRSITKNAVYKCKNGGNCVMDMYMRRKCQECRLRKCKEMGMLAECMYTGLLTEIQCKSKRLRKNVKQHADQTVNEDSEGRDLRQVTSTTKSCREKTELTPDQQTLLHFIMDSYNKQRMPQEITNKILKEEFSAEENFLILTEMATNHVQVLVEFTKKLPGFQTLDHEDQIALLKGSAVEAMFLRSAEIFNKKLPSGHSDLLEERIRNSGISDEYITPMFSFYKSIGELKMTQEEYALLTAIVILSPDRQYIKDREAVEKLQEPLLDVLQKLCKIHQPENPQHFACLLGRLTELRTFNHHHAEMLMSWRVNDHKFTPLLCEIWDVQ

O=c1[nH]sc2ccccc12
active: [6] 45.9 µM | [9] 6.26 µM | [11] 42.6 µM | [12] 8.49 µM | [13] 15 µM | [14] 8.74 µM | [15] 8.99 µM
not listed: [16] | [17] | [18] | [19] | [20]
inactive: all other assays above

CC1(C)NC(=O)N(c2ccc([N+](=O)[O-])c(C(F)(F)F)c2)C1=O
active: [9] 68.8 µM and 22 µM and 46 µM
inactive: [1] | [16] | [17] | [2] | [3] | [18] | [4] | [5] | [6] | [7] | [9] | [10] | [11] | [12] | [13] | [14] | [15]

CCN(Cc1cccc(S(=O)(=O)O)c1)c1ccc(C(=C2C=CC(=[N+](CC)Cc3cccc(S(=O)(=O)O)c3)C=C2)c2ccccc2S(=O)(=O)[O-])cc1
not listed: [12] | [16] | [17] | [18] | [20]
inactive: all other assays above

CCCCCCCCCCCO
active: [18] 166 µM | [12] 36.4 µM | [13] 34.2 µM | [14] 36.3 µM | [15] 31.6 µM
not listed: [2] | [3] | [16] | [17] | [19] | [20]
inactive: all other assays above

CCN(CC)C(=O)c1cc(S(=O)(=O)Cc2ccccc2)c(N2CCC(c3ccccc3)CC2)cc1N(CC)CCN(C)C
active: [9] 3.7 µM | [12] 32.2 µM | [13] 5.11 µM | [14] 12.9 µM | [15] 18.7 µM
not listed: [1] | [17] | [18] | [19]
inactive: all other assays above

Cc1cc2c(cc1C(F)(F)F)N(C(=O)Nc1ccc(Oc3cccnc3C)nc1)CC2
active: [12] 0.623 µM
not listed: [1] | [2] | [3] | [16] | [19]
inactive: all other assays above

CC[C@H](NC(=O)c1cc(F)ccc1NS(=O)(=O)c1cccc2cccnc12)c1ccccc1
active: [9] 0.13 µM
not listed: [2] | [16] | [17] | [19] | [20]
inactive: all other assays above

NCc1cccc(C2CCN(C(=O)c3ccc(C#Cc4ccccc4F)o3)CC2)c1
active: [16] 8.2 µM | [8] 18.3 µM | [9] 1.76 µM | [10] 15.5 µM | [12] 15.6 µM | [13] 7.38 µM | [14] 15.8 µM | [15] 15.8 µM
not listed: [1] | [19] | [20]
inactive: all other assays above

CCCCCCCCN(C)CCCCCCCC
not listed: [1] | [12] | [16] | [17] | [19]
inactive: all other assays above

CCCCCCCCOc1ccc(C(=O)c2ccccc2)c(O)c1
not listed: [2] | [3] | [12] | [16] | [19] | [20]
inactive: all other assays above

From PubChem BioAssay (EPA / NIEHS)
